Data reported in PubChem BioAssay AID1159580 (chemical genetic matrix, 2015).
Several values for one entry are separate records, joined by “and”; a condition that tells them apart may be missing. Equal values may be shown once. The campaign covered roughly 5,500 compounds. About 2,000 (36%) were called active. Inconclusive results (about 18%) are left out. No stated cut-off is given here; in the data, active means normalized growth mostly below about 0.91 (no sharp cut-off); inconclusive means no clear call, values can overlap the other calls; inactive means mostly above about 0.92. Some of the results follow.

Experiment: chemical genetic growth profiling, strain panel (AID 1159580);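 further: tested at 20 µM; growth read once vehicle control cultures reached saturation at 30 °C; 1 = growth at the plate median or of vehicle wells; lower values mean less growth of the strain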
Conditions: S. cerevisiae deletion strains, growth OD

Measured: normalized growth

C[C@]12CCC3c4ccc(OS(=O)(=O)O)cc4CCC3C1CC[C@H]2O (some centres undefined)
inactive: locus YAL013W, strain DEP1, active compounds read low 0.998 | locus YAL021C, strain ccr4, active compounds read low 0.986 | locus YAL026C, strain drs2, active compounds read low 0.973 | locus YAL030W, strain snc1, active compounds read low 1 | locus YBL061C, strain skt5, active compounds read low 0.969 | locus YBR009C, strain hhf1, active compounds read low 1.04 | locus YBR021W, strain FUR4, active compounds read low 0.983 | locus YBR023C, strain chs3, active compounds read low 0.966 | locus YBR171W, strain sec66, active compounds read low 0.983 | locus YBR229C, strain ROT2, active compounds read low 0.988 | locus YBR231C, strain swc5, active compounds read low 0.993 | locus YBR279W, strain paf1, active compounds read low 0.978 | locus YCL011C, strain gbp2, active compounds read low 0.961 | locus YCL016C, strain dcc1, active compounds read low 0.948 | locus YCL029C, strain bik1, active compounds read low 0.99 | locus YCL061C, strain MRC1, active compounds read low 0.975 | locus YCL069W, strain vba3, active compounds read low 0.985 | locus YCR088W, strain abp1, active compounds read low 0.983 | locus YDL005C, strain med2, active compounds read low 0.984 | locus YDL035C, strain GPR1, active compounds read low 0.991 | locus YDL040C, strain nat1, active compounds read low 0.985 | locus YDL074C, strain BRE1, active compounds read low 1.02 | locus YDL101C, strain DUN1, active compounds read low 0.996 | locus YDL134C, strain PPH21, active compounds read low 0.978 | locus YDL185W, strain tfp1, active compounds read low 0.99 | locus YDL192W, strain arf1, active compounds read low 0.987 | locus YDR001C, strain nth1, active compounds read low 0.974 | locus YDR069C, strain doa4, active compounds read low 0.981 | locus YDR101C, strain arx1, active compounds read low 0.988 | locus YDR137W, strain rgp1, active compounds read low 0.955 | locus YDR150W, strain NUM1, active compounds read low 0.997 | locus YDR159W, strain sac3, active compounds read low 0.984 | locus YDR162C, strain NBP2, active compounds read low 0.986 | locus YDR195W, strain ref2 0.97 | locus YDR297W, strain sur2, active compounds read low 0.986 | locus YDR318W, strain mcm21, active compounds read low 0.986 | locus YDR334W, strain swr1, active compounds read low 0.968 | locus YDR335W, strain msn5, active compounds read low 0.968 | locus YDR388W, active compounds read low 0.986 | locus YDR392W, strain spt3, active compounds read low 0.907 | locus YDR502C, strain sam2, active compounds read low 0.986 | locus YEL003W, strain gim4, active compounds read low 1 | locus YEL037C, strain rad23, active compounds read low 0.989 | locus YEL061C, strain CIN8 (second series), active compounds read low 0.981 | locus YEL061C, strain CIN8, active compounds read low 0.996 | locus YER015W, strain faa2, active compounds read low 0.986 | locus YER016W, strain bim1, active compounds read low 0.942 | locus YER110C, active compounds read low 0.978 | locus YER111C, strain swi4, active compounds read low 0.965 | locus YER155C, strain BEM2 (second series), active compounds read low 1 | locus YER155C, strain BEM2, active compounds read low 0.994 | locus YER167W, strain BCK2, active compounds read low 0.987 | locus YFR010W, strain ubp6, active compounds read low 0.998 | locus YGL078C, strain dbp3, active compounds read low 0.986 | locus YGL086W, strain mad1, active compounds read low 0.988 | locus YGL167C, strain pmr1, active compounds read low 0.973 | locus YGL173C, strain kem1, active compounds read low 0.999 | locus YGL227W, strain vid30, active compounds read low 0.981 | locus YGL240W, strain doc1, active compounds read low 1.01 | locus YGL248W, strain PDE1, active compounds read low 0.997 | locus YGL253W, strain hxk2, active compounds read low 0.953 | locus YGR078C, strain PAC10, active compounds read low 1.01 | locus YGR135W, strain pre9, active compounds read low 0.96 | locus YGR229C, strain SMI1, active compounds read low 1.01 | locus YGR252W, strain gcn5, active compounds read low 0.997 | locus YHR013C, strain ard1, active compounds read low 0.92 | locus YHR027C, strain rpn1, active compounds read low 0.965 | locus YHR030C, strain SLT2, active compounds read low 0.99 and 0.957 | locus YHR079C, strain IRE1 (second series), active compounds read low 0.986 | locus YHR079C, strain IRE1, active compounds read low 0.959 | locus YHR094C, strain hxt1, active compounds read low 0.987 | locus YHR129C, strain ARP1, active compounds read low 0.988 | locus YHR142W, strain chs7, active compounds read low 0.951 | locus YHR200W, strain rpn10, active compounds read low 0.987 | locus YIL066C, strain RNR3, active compounds read low 0.984 | locus YIL073C, strain SPO22, active compounds read low 0.954 | locus YIL125W, strain kgd1, active compounds read low 0.988 | locus YIR030C, strain dcg1, active compounds read low 0.992 | locus YJL092W, strain hpr5, active compounds read low 0.978 | locus YJL095W, strain BCK1 (second series), active compounds read low 0.969 | locus YJL095W, strain BCK1, active compounds read low 1.02 and 0.969 | locus YJL115W, strain asf1, active compounds read low 0.947 | locus YJL129C, strain trk1, active compounds read low 0.911 | locus YJL134W, strain LCB3, active compounds read low 0.993 | locus YJL154C, strain vps35, active compounds read low 0.976 | locus YJL164C, strain tpk1, active compounds read low 0.983 | locus YJL166W, strain qcr8, active compounds read low 0.998 | locus YJL168C, strain set2, active compounds read low 1 | locus YJL187C, strain SWE1 (second series), active compounds read low 1.01
